Results filed as inconclusive are left out. Values without a mark were called inactive. Calls of active or inactive are those of the source. Calls come from the whole dose curve; as a rule, active = well fitted inhibition curve with a large enough effect; inconclusive = small, poorly fitted or top-dose-only effect; inactive = flat fitted curve, though single readings scatter.
Each molecule was assayed on KB-3-1 (assay: Cytotoxic Profiling of Annotated Libraries Using Quantitative High-Throughput Screening (AID 1296008; note: nearly all actives have a fitted effect of over 60% in size)). Details: Five cell lines viability, CellTiter-Glo ATP luminescence, 48-72 h; max response: hits give low values.
Procedure, shortened: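 Cytotoxicity was measured as CellTiter-Glo ATP luminescence, read after 10 min at room temperature. Compound treatment of the cells lasted 48 or 72 hr at 37 degrees Celsius in a qHTS format.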
% is set by controls: 0 for no effect and ±100 for the full control effect; potency is the fitted concentration of half-maximal effect.

SMILES	Potency	max response [%]
CCS(=O)(=O)N1CCN(c2ccc(Nc3ncc(C(N)=O)c(NC4CC4)n3)cc2)CC1	5.17 µM (active)	
Cc1ccccc1-n1c([C@H](C)Nc2nc(N)nc3nc[nH]c23)nc2cccc(C)c2c1=O		-12.5
c1cc(Nc2cc(C3CC3)[nH]n2)nc(Nc2ccc3nc[nH]c3c2)n1	1.3 µM (active)	
CN(C)c1nc(NC2CCC(NC(=O)c3ccc(F)c(F)c3)CC2)nc2ccccc12 (stereo not drawn)	23.1 µM (active)	
CCc1cccc(CC)c1NC(=O)c1nn(C)c2c1CCc1cnc(Nc3ccc(C(=O)NC4CCN(C)CC4)cc3OC(F)(F)F)nc1-2	5.63 µM (active)	
Oc1ccc(CNc2ccccc2F)c2cccnc12	5.8 µM (active)	
CNC(=O)c1ccccc1Nc1nc(Nc2ccc3c(c2OC)CCC[C@@H](N2CCN(CCO)CC2)C3)ncc1Cl	13 µM (active)	
CC(C)(C#N)c1ccc(N2C(=O)OCc3cnc4ccc(-c5cnc6ccccc6c5)cc4c32)cc1	6.51 µM (active)	
Cc1c(C(=O)Nc2ccc(N3CC(C)OC(C)C3)nc2)cccc1-c1ccc(OC(F)(F)F)cc1 (stereo not drawn)		-28.5
CC(=O)NC1=NN(C(C)=O)C(C)(c2ccccc2)S1 (stereo not drawn)	5.17 µM (active)	
N#Cc1ccc(-c2cnc3[nH]cc(NC(=O)c4cccnc4)c3c2)cc1		-24.8
CC1(C)CC(=O)C2=C(C1)NC(=S)NC2c1cccc(O)c1 (stereo not drawn)	0.82 µM (active)	
CC(O)c1cc(C(=O)N[C@@H](C)Cn2ccc(-c3ccc(C#N)c(Cl)c3)n2)n[nH]1 (stereo partly drawn)		-27.8
CCCN1CCC(c2cccc(S(C)(=O)=O)c2)CC1		-3.93
C=CC(=O)Nc1cccc(CN2C(=O)N(c3c(Cl)c(OC)cc(OC)c3Cl)Cc3cnc(NCCCCN(CC)CC)nc32)c1	18.4 µM (active)	
COc1cc2c(NC3CCN(CC4CCCCC4)CC3)nc(N3CCCN(C(C)C)CC3)nc2cc1OCCCN1CCCCC1	3.66 µM (active)	
C[C@@H]1O[C@@H](O[C@H]2[C@H](O[C@H]3CC[C@@]4(C)C(CC[C@]5(C)C4C=C[C@]46OC[C@@]7(CCC(C)(C)C[C@H]74)[C@@H](O)C[C@]65C)[C@]3(C)CO)O[C@H](CO)[C@@H](O)[C@@H]2O[C@@H]2O[C@H](CO)[C@@H](O[C@@H]3O[C@@H](C)[C@H](O)[C@@H](O)[C@H]3O)[C@H](O)[C@H]2O)[C@H](O)[C@H](O)[C@H]1O (stereo partly drawn)		-30.1
CCC(C)C(=O)OC1CC(O)C23C4OCC5(C(O)CC2C1(C)C(O)O4)C3C(=O)CC1(C)C(c2ccoc2)CC2OC215 (stereo not drawn)	1.78 µM (active)	

Source: PubChem BioAssay (NCATS)
